The results in this text go back to PubChem BioAssay (NCATS).

Inconclusive results are not listed. A number with no mark means an inactive call. Activity calls are given as the source filed them. Calls follow the shape of the dose curve; as a rule, active = well fitted curve in the direction sought with a large enough effect; inconclusive = small, poorly fitted or top-dose-only effect, or another doubt; inactive = no such curve, though single readings can be large; an effect the other way counts as inactive or inconclusive.

A short description of experiment [1]: qHTS of pediatric cancer cell lines to identify multiple opportunities for drug repurposing: Confirmatory screen for SJ-GBM2 cells (AID 1347116). Also: nearly all actives have a fitted effect of over 60% in size.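 As to activity change, negative = cytotoxic: plate controls were DMSO for no effect and bortezomib for full effect.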 In a few lines: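 Viability measured as metabolically active cells via CellTiter-Glo luminescence following 48 hours of compound exposure, 11-point dilutions in confirmatory testing. 500-1,000 cells/well plated 5 hours before dosing; controls were DMSO and 2.3 µM bortezomib.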
(qHTS replaces the single test concentration by a dilution series.)

A short description of experiment [2]: qHTS of pediatric cancer cell lines to identify multiple opportunities for drug repurposing: Confirmatory screen for BT-37 cells (AID 1347117). Also: nearly all actives have a fitted effect of over 55% in size.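 As to activity change, negative = cytotoxic: plate controls were DMSO for no effect and bortezomib for full effect.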 In a few lines:
(§1)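 Cells (500-1,000/well) in growth media were settled 5 h at 37 degrees C, then given compounds for 48 h. Viability was read as CellTiter-Glo luminescence. Primary runs used MIPE at 11 points (0.78 nM-46 µM) and NPC at 8 points (0.59 nM-46 µM); follow-ups used 11 points.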

The nature of experiment [3]: qHTS of pediatric cancer cell lines to identify multiple opportunities for drug repurposing: Confirmatory screen for MG 63 (6-TG R) cells (AID 1347119). Also: nearly all actives have a fitted effect of over 55% in size.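 As to activity change, negative = cytotoxicity: plate controls were DMSO neutral control for no effect and bortezomib for full effect.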 In a few lines:
as §1

The nature of experiment [4]: qHTS of pediatric cancer cell lines to identify multiple opportunities for drug repurposing: Confirmatory screen for control Hh wild type fibroblast cells (AID 1347121). Also: nearly all actives have a fitted effect of over 70% in size.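 As to activity, negative = cytotoxic: plate controls were DMSO for no effect and bortezomib for full effect.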 A digest of the protocol:
as §1

The nature of experiment [5]: qHTS of pediatric cancer cell lines to identify multiple opportunities for drug repurposing: Confirmatory screen for Rh18 cells (AID 1347125). Also: nearly all actives have a fitted effect of over 55% in size. As to activity change, negative = cytotoxic: % is scaled to controls: 0 for no effect and ±100 for the full control effect. In a few lines: as §1
Experiment [6] can be described thus: qHTS of pediatric cancer cell lines to identify multiple opportunities for drug repurposing: Confirmatory screen for Rh30 cells (AID 1347126). Also: nearly all actives have a fitted effect of over 55% in size. As to activity change, negative = cytotoxic: % is scaled to controls: 0 for no effect and ±100 for the full control effect. An excerpt: (§2) Drug repurposing or repositioning has been offered as a strategy for drug development in oncology programs. This approach has special potential for childhood cancers and other rare or orphan diseases, where the expected return on new drug development has been a disincentive to pharmaceuticals.
(§3) In this project we exploit the poly-pharmacology of drugs to discover new indications via phenotypic screening of a panel of 19 well-characterized cell lines derived from solid tumors seen in children and adolescents. The goal is to identify approved drugs with previously unrecognized anticancer properties that has the potential to reveal new mechanisms and biological processes involved in carcinogenesis or drug resistance. We employed a titration-based paradigm (quantitative high-throughput screening or qHTS), where all compounds were tested at multiple concentrations for their effect on cell viability. Concentration-response curves (CRCs) were derived directly from the primary screen, and both potency and efficacy values were used to identify compounds with robust bioactivity profiles. We screened the NIH Chemical Genomics Center (NCGC) Pharmaceutical Collection (NPC) and Mechanism Interrogation Plate (MIPE) small molecule collections of approved and investigational compounds against these cell lines; and measured metabolically active cells after 48 hours of compound treatment as a proxy for cell viability.
(§4) Assay Submitter: Nathalia J. Martinez, National Center for Advancing Translational Sciences, National Institutes of Health, Rockville, MD, USA; email: natalia.martinez@nih.gov
(§5) [1] Shen, M et al. Quantitative high-throughput phenotypic screening of pediatric cancer cell lines identifies multiple opportunities for drug repurposing. Oncotarget 2017 Dec 19;9(4):4758-4772. PMID 29435139.
(§6) The cells were obtained from University of North Carolina (UNC), Pediatric Preclinical Testing Program (PPT), and Coriell Institute (CI).
(§7) qHTS cell viability assay:
(§8) Cells were assayed in growth media at a density of 500-1,000 cells/well. Five microliters of cells were dispensed into 1,536-well, white, solid-bottom, TC-treated plates (Greiner Bio One) using a multidrop dispenser and incubated at 37 degrees C, 5% CO2, under a humidified atmosphere for 5 hours. Twenty-three nanoliters of compounds and controls (neutral control DMSO or positive control bortezomib at final concentration of 2.3 µM) were subsequently transferred by Kalypsys pintool. For primary screens, the MIPE collection was tested at 11-point dilutions (final concentrations range from 0.78 nM to 46 µM) and the NPC collection at 8-point dilutions (final concentrations range from 0.59 nM to 46 µM). Compounds tested in follow-up screens were assayed at 11-point dilutions. Cells were incubated for 48 hours, followed by addition of 3 µL of CellTiter-Glo (Promega). After a 15 min incubation at room temperature, samples were analyzed for luminescence intensity using a ViewLux High-throughput CCD imager equipped with clear filters.

The nature of experiment [7]: qHTS of pediatric cancer cell lines to identify multiple opportunities for drug repurposing: Confirmatory screen for TC32 cells (AID 1347118).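 Also: cells exposed to compound for 48 h before the read; nearly all actives have a fitted effect of over 65% in size.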 The settings on record: TC32 Ewing sarcoma cells viability qHTS.
Description: as §2, §3, §4, §5, §6, §7
as §8, with “2.3 uM)” for “2.3 µM)”, “3 uL” for “3 µL”, “a 15min” for “a 15 min”

The nature of experiment [8]: qHTS of pediatric cancer cell lines to identify multiple opportunities for drug repurposing: Confirmatory screen for U-2 OS cells (AID 1347122). Also: nearly all actives have a fitted effect of over 65% in size. A digest of the protocol:
as §1

Experiment [9] is described as follows: qHTS of pediatric cancer cell lines to identify multiple opportunities for drug repurposing: Confirmatory screen for Rh41 cells (AID 1347123).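 Also: 48 h compound exposure; nearly all actives have a fitted effect of over 60% in size.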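 As to activity change, negative = cytotoxic: plate controls were DMSO for no effect and bortezomib for full effect.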
Description: as §2, §3, §4, §5, §6, §7, §8

Experiment [10] can be described thus: qHTS of pediatric cancer cell lines to identify multiple opportunities for drug repurposing: Confirmatory screen for RD cells (AID 1347124).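 Also: cells exposed to compound for 48 h before viability readout; nearly all actives have a fitted effect of over 65% in size.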 As to activity change, negative = cytotoxic: % is scaled to controls: 0 for no effect and ±100 for the full control effect. A digest of the protocol: as §1
Potency is read from the fitted curve at half-maximal effect.

Consider `NCCCNCCSP(=O)(O)O`, for which the Potency in [1] is 0.215 µM (active). Besides, the figures for the activity change, negative = cytotoxic in [2], in experiment [5] and in experiment [6] were 0.812% [at 9.58 µM], 1.32% [at 9.58 µM] and -18.1% [at 9.47 µM], respectively. Besides, the activity change, negative = cytotoxicity in experiment [3] is 6.09% [at 9.58 µM]. Besides, the activity, negative = cytotoxic in experiment [4] was 0.865% [at 9.58 µM].

Turning to `C[n+]1cc2c3c(ccc2c2ccc4cc5c(cc4c21)OCO5)OCO3`, the Potency in [1] was 3.62 µM (active); in [2] it was 1.44 µM (active); in experiment [7], 1.15 µM (active); in experiment [3], 1.62 µM (active); in [4], 4.56 µM (active); in [8], 1.44 µM (active). Moreover, the Potency in [9] was 2.29 µM (active); in experiment [10], 1.82 µM (active); in experiment [5] it was 1.62 µM (active).

With `C[C@]12C=CC(=O)C=C1CC[C@H]1[C@@H]3C[C@@H](O)[C@](O)(C(=O)CO)[C@@]3(C)C[C@H](O)[C@@]12F`, the Potency was 9.27 µM (active) in experiment [2]; 6.57 µM (active) in experiment [7]; 7.37 µM (active) in experiment [10]; 9.27 µM (active) in [5]; 7.37 µM (active) in experiment [6].

Take `C[C@]12CC[C@@H]3c4ccc(O)cc4C[C@@H](CCCCCCCCCS(=O)CCCC(F)(F)C(F)(F)F)[C@H]3[C@@H]1CC[C@@H]2O` (stereo not given in full): the Potency entry in experiment [1], in [2], in [10], in [5] and in experiment [6] was “inactive” each time. Besides, the Potency in experiment [7] and in [9] was 8.27 µM (active) each time.

Turning to `Nc1nc(N)c2nc(-c3ccccc3)c(N)nc2n1`, the Potency is 9.27 µM (active) in experiment [1] and 3.69 µM (active) in [7]. Further, the Potency entry in [4], in experiment [9], in experiment [10], in [5] and in [6] was “inactive” throughout.

For the compound `CN1C[C@H](C(=O)N[C@]2(C)O[C@@]3(O)[C@@H]4CCCN4C(=O)[C@H](Cc4ccccc4)N3C2=O)C[C@@H]2c3cccc4[nH]cc(c34)C[C@H]21`, the Potency result in [2], in [3], in [4], in experiment [8], in experiment [10] and in experiment [5] was “inactive” throughout. The Potency result in experiment [6] is “inactive”. The Potency in experiment [9] was 3.29 µM (active).

`CN/C(=C\[N+](=O)[O-])NCCSCc1ccc(CN(C)C)o1`: the Potency entry in [1], in experiment [2], in experiment [3], in [8], in experiment [9] and in experiment [5] was “inactive” each time. Also, the Potency is 10.4 µM (active) in [7] and 0.185 µM (active) in experiment [6].
